These results are taken from PubChem BioAssay (NCI).

Compounds without any hit were thinned out: in the full panel of roughly 79,000, 15% have a hit. Unmarked numbers belong to inactive results. Active and inactive are the calls of the source. Cut-off read from the data, not from the text of the source: active = growth inhibition above about 70%; inactive = the rest.

Assay [1] is described as follows: NCI Yeast Anticancer Drug Screen. Data for the rad50 strain (AID 155).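 Note: 0% = growth of vehicle-only cultures of the same strain.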 Conditions: S. cerevisiae rad50 strain growth inhibition, stronger effect = higher value. The procedure, abridged:
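Growth of the mutant yeast was measured after compound exposure and referenced to vehicle-treated cultures.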

Assay [2] in a line: NCI Yeast Anticancer Drug Screen. Data for the mec2-1 strain (AID 157). The following applies: S. cerevisiae mec2-1 strain, stronger effect = higher value. A digest of the protocol: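 Using mec2-1 yeast: add compound, measure growth, express inhibition versus vehicle-treated cultures.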
Assay [3] is described as follows: NCI Yeast Anticancer Drug Screen. Data for the sgs1 mgt1 strain (AID 161).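 Note: 0% = growth of cultures given vehicle only.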 The following applies: S. cerevisiae sgs1 mgt1 strain, stronger effect = higher value. The procedure, abridged: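 Growth of a repair-deficient yeast mutant was monitored after compound treatment and expressed as inhibition relative to vehicle-treated cultures.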
Assay [4] is described as follows: NCI Yeast Anticancer Drug Screen. Data for the cln2 rad14 strain (AID 165).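 Note: 0% = growth equal to vehicle treated cultures.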 Conditions: S. cerevisiae cln2 rad14 strain, stronger effect = higher value. A digest of the protocol:
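Yeast strain cln2 rad14, bearing defects in cell cycle control and DNA repair, serves as the test system; values reflect growth inhibition compared with vehicle.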

A short description of assay [5]: NCI Yeast Anticancer Drug Screen. Data for the bub3 strain (AID 167). Conditions: S. cerevisiae bub3 mutant strain, stronger effect = higher value. A digest of the protocol:
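Whole-cell yeast assay. The mutant strain was incubated with compounds, and growth inhibition was determined by comparison with vehicle-treated cells.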

Assay [6] can be described thus: NCI Yeast Anticancer Drug Screen. Data for the mlh1 rad18 strain (AID 175). The following applies: S. cerevisiae mlh1 rad18 strain growth inhibition, stronger effect = higher value. A digest of the protocol: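 Steps: expose repair-defective yeast to compound; measure growth; express inhibition against vehicle-treated controls.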
The mark [7] stands for this setting: at 5.0 µM (retest, dose inferred, filed as 0.5).
Setting [8] is: at 50.0 µM (retest, dose inferred, filed as 5.0).

Take `CN(C)C1C=CCC(c2ccccc2)C1[N+](=O)[O-]` (stereo not given): the growth inhibition was 1% in assay [1] (setting [7]); 83% (active) in assay [1] (setting [8]); 93.2% (active) in assay [1] (at 50.0 µM); 10% in assay [2] (setting [7]); 68% in assay [2] (setting [8]); 96.9% (active) in assay [2] (at 50.0 µM). The growth inhibition in assay [3] (setting [7]) was 7%; in assay [3] (setting [8]), 81% (active); in assay [3] (at 50.0 µM), 98.5% (active); in assay [4] (setting [7]) it was 5%; in assay [4] (setting [8]) it was 70% (active); in assay [4] (at 50.0 µM) it was 92.3% (active). In addition, the growth inhibition was 1% in assay [5] (setting [7]); 79% (active) in assay [5] (setting [8]); 92.5% (active) in assay [5] (at 50.0 µM); 5% in assay [6] (setting [7]); 94% (active) in assay [6] (setting [8]); 98.8% (active) in assay [6] (at 50.0 µM).
On to `C/C(=N/NC(N)=O)c1ccc(Cl)s1`, for which the growth inhibition in assay [1] (setting [7]) was 0%; in assay [1] (setting [8]) it was -1%; in assay [1] (at 50.0 µM) it was 12.9%; in assay [2] (setting [7]) it was 23%; in assay [2] (setting [8]), -3%; in assay [2] (at 50.0 µM), 5%. In addition, the growth inhibition is -1% in assay [3] (setting [7]); 0% in assay [3] (setting [8]); -4.35% in assay [3] (at 50.0 µM); -8% in assay [4] (setting [7]); -3% in assay [4] (setting [8]); 52.9% in assay [4] (at 50.0 µM). The growth inhibition is -2% in assay [5] (setting [7]); -7% in assay [5] (setting [8]); 9.4% in assay [5] (at 50.0 µM); -5% in assay [6] (setting [7]); -1% in assay [6] (setting [8]); 1.6% in assay [6] (at 50.0 µM).
`CCCCN1C(=O)C[C@H]2[C@@H]3CCc4cc(OCCN5CCCC5)ccc4[C@H]3CC[C@]2(C)C1=O`: the growth inhibition in assay [1] (setting [7]) was 36%; in assay [1] (setting [8]), 75% (active); in assay [1] (at 50.0 µM), 56.9%; in assay [2] (setting [7]) it was 30%; in assay [2] (setting [8]), 53%; in assay [2] (at 50.0 µM) it was 55.4%. For the same compound, the growth inhibition in assay [3] (setting [7]) is 66%; in assay [3] (setting [8]), 90% (active); in assay [3] (at 50.0 µM), 71.5% (active); in assay [4] (setting [7]), 33%; in assay [4] (setting [8]), 70% (active); in assay [4] (at 50.0 µM), 73.1% (active). For the same compound, the growth inhibition in assay [5] (setting [7]) is 57%; in assay [5] (setting [8]), 72% (active); in assay [5] (at 50.0 µM), 78.6% (active); in assay [6] (setting [7]), 68%; in assay [6] (setting [8]) it was 78% (active); in assay [6] (at 50.0 µM) it was 63.6%.
In the case of `C[P+](c1ccccc1)(c1ccc(Cl)cc1)c1ccc(Cl)cc1`, the growth inhibition is -26% in assay [1] (setting [7]); 72% (active) in assay [1] (setting [8]); 50.6% in assay [1] (at 50.0 µM); -3% in assay [2] (setting [7]); 28% in assay [2] (setting [8]); 28.7% in assay [2] (at 50.0 µM). Besides, the growth inhibition was 0% in assay [3] (setting [7]); 81% (active) in assay [3] (setting [8]); 71.9% (active) in assay [3] (at 50.0 µM); -3% in assay [4] (setting [7]); 1% in assay [4] (setting [8]); -39.3% in assay [4] (at 50.0 µM). Further, the growth inhibition in assay [5] (setting [7]) was -1%; in assay [5] (setting [8]) it was 75% (active); in assay [5] (at 50.0 µM) it was 69.5%; in assay [6] (setting [7]), 12%; in assay [6] (setting [8]) it was 59%; in assay [6] (at 50.0 µM) it was 46.9%.
Take `CCC[n+]1ccc(/C=N\NC(N)=S)c2ccccc21`: the growth inhibition is 22% in assay [1] (setting [7]); 38% in assay [1] (setting [8]); 38.2% in assay [1] (at 50.0 µM); 19% in assay [2] (setting [7]); 36% in assay [2] (setting [8]); -16.4% in assay [2] (at 50.0 µM). Also, the growth inhibition is 21% in assay [3] (setting [7]); 38% in assay [3] (setting [8]); 6.2% in assay [3] (at 50.0 µM); 9% in assay [4] (setting [7]); 34% in assay [4] (setting [8]); 5.25% in assay [4] (at 50.0 µM). Also, the growth inhibition in assay [5] (setting [7]) was 15%; in assay [5] (setting [8]), 42%; in assay [5] (at 50.0 µM), -6.7%; in assay [6] (setting [7]), 17%; in assay [6] (setting [8]), 33%; in assay [6] (at 50.0 µM), -41.6%.
With `O=Cc1ccc(-c2nccc3c2[nH]c2ccccc23)o1`, the growth inhibition in assay [1] (setting [7]) was 23%; in assay [1] (setting [8]) it was 35%; in assay [1] (at 50.0 µM), 78.2% (active); in assay [2] (setting [7]) it was 15%; in assay [2] (setting [8]), 17%; in assay [2] (at 50.0 µM), 26.9%. Further, the growth inhibition in assay [3] (setting [7]) was 17%; in assay [3] (setting [8]), 20%; in assay [3] (at 50.0 µM) it was 19.1%; in assay [4] (setting [7]) it was 12%; in assay [4] (setting [8]), 16%; in assay [4] (at 50.0 µM) it was 16.1%. Further, the growth inhibition in assay [5] (setting [7]) was 24%; in assay [5] (setting [8]), 14%; in assay [5] (at 50.0 µM) it was 8.9%; in assay [6] (setting [7]), 21%; in assay [6] (setting [8]), 25%; in assay [6] (at 50.0 µM) it was -1.45%.
Regarding `CCCCCCCCCCCCCCCCCCNCCCCCCCCCCCCCCCC`, the growth inhibition in assay [1] (setting [7]) was 6%; in assay [1] (setting [8]), 3%; in assay [1] (at 50.0 µM), 52.7%; in assay [2] (setting [7]), -1%; in assay [2] (setting [8]), 8%; in assay [2] (at 50.0 µM), 38.5%. Moreover, the growth inhibition in assay [3] (setting [7]) is 5%; in assay [3] (setting [8]), 0%; in assay [3] (at 50.0 µM) it was 49.9%; in assay [4] (setting [7]), -1%; in assay [4] (setting [8]), 2%; in assay [4] (at 50.0 µM), 75% (active). The growth inhibition was -5% in assay [5] (setting [7]); 3% in assay [5] (setting [8]); 69.2% in assay [5] (at 50.0 µM); 4% in assay [6] (setting [7]); 6% in assay [6] (setting [8]); 45.8% in assay [6] (at 50.0 µM).
Regarding `CC(C)(C)c1ccc(C(=O)C[n+]2ccc(Cl)c3ccc(Cl)cc32)cc1`, the growth inhibition was 0% in assay [1] (setting [7]); 98% (active) in assay [1] (setting [8]); 99% (active) in assay [1] (at 50.0 µM); 1% in assay [2] (setting [7]); 99% (active) in assay [2] (setting [8]); 99.3% (active) in assay [2] (at 50.0 µM). Further, the growth inhibition in assay [3] (setting [7]) is 0%; in assay [3] (setting [8]), 99% (active); in assay [3] (at 50.0 µM) it was 62.9%; in assay [4] (setting [7]), -2%; in assay [4] (setting [8]), 97% (active); in assay [4] (at 50.0 µM) it was 53.5%. Besides, the growth inhibition in assay [5] (setting [7]) was 2%; in assay [5] (setting [8]) it was 98% (active); in assay [5] (at 50.0 µM) it was -1.75%; in assay [6] (setting [7]), 1%; in assay [6] (setting [8]), 99% (active); in assay [6] (at 50.0 µM), 99.2% (active).
In the case of `c1ccc(N=Nc2n[nH]c3ccccc23)cc1`, the growth inhibition in assay [1] (setting [7]) is -144%; in assay [1] (setting [8]) it was 94% (active); in assay [1] (at 50.0 µM), 98.6% (active); in assay [2] (setting [7]) it was -51%; in assay [2] (setting [8]) it was 74% (active); in assay [2] (at 50.0 µM) it was 98.8% (active). The growth inhibition is -66% in assay [3] (setting [7]); 85% (active) in assay [3] (setting [8]); 92.6% (active) in assay [3] (at 50.0 µM); -59% in assay [4] (setting [7]); 29% in assay [4] (setting [8]); 98% (active) in assay [4] (at 50.0 µM). Also, the growth inhibition was -65% in assay [5] (setting [7]); 91% (active) in assay [5] (setting [8]); 97.1% (active) in assay [5] (at 50.0 µM); -119% in assay [6] (setting [7]); 94% (active) in assay [6] (setting [8]); 97% (active) in assay [6] (at 50.0 µM).
In the case of `CC(C)Sc1nc(NC(=O)N(CCCl)N=O)cc(=O)[nH]1`, the growth inhibition in assay [1] (setting [7]) was -12%; in assay [1] (setting [8]), 26%; in assay [1] (at 50.0 µM), 13.8%; in assay [2] (setting [7]) it was -4%; in assay [2] (setting [8]) it was 9%; in assay [2] (at 50.0 µM), -2%. Further, the growth inhibition in assay [3] (setting [7]) was -12%; in assay [3] (setting [8]), 23%; in assay [3] (at 50.0 µM), 20.4%; in assay [4] (setting [7]), 8%; in assay [4] (setting [8]), 12%; in assay [4] (at 50.0 µM) it was 5.7%. The growth inhibition is -1% in assay [5] (setting [7]); 7% in assay [5] (setting [8]); 13.2% in assay [5] (at 50.0 µM); 2% in assay [6] (setting [7]); 74% (active) in assay [6] (setting [8]); 23.8% in assay [6] (at 50.0 µM).
